Where “and” joins values, the source holds several entries; their conditions need not be identical. Equal values may be shown once. This is part of a sample that, as a whole, favours compounds with a hit. Of some 79,000 tested, about 15% had one in any assay. Some compounds were tested as several samples or in several runs, with calls that do not always agree. Calls of active or inactive are those of the source. No stated cut-off is given here; in the data, active means growth inhibition above about 70%; inactive means the rest.
Experiment: NCI Yeast Anticancer Drug Screen. Data for the bub3 strain (AID 167)
Settings: S. cerevisiae bub3 mutant strain, stronger effect = higher value
Protocol: Growth inhibition of yeast strains with defined genetic alterations is measured as a screen for potential anti-cancer activity. Selected strains with alterations in DNA damage repair or cell cycle control were exposed to compounds and growth inhibition was measured relative to vehicle treated controls. The strain used in this assay is bub3

[1] = at 5.0 µM (retest, dose inferred, filed as 0.5)
[2] = at 50.0 µM (retest, dose inferred, filed as 5.0)

For `CCCCCCCCCC[Se]C#N`, the growth inhibition (at 1.2 µM) was 0% (inactive), the growth inhibition (at 3.7 µM) was -2% (inactive) and the growth inhibition [1] was 4% (inactive). The growth inhibition (at 11.0 µM) was -2% (inactive), the growth inhibition (at 33.0 µM) was 5% (inactive) and the growth inhibition [2] was 99% (active). The growth inhibition (at 50.0 µM) was 99.5% (active) and the growth inhibition (at 100.0 µM) was 90% (active).

For `COc1cc2ccccc2c2cc([N+](=O)[O-])oc12`, the growth inhibition (at 1.2 µM) was -21% (inactive), the growth inhibition (at 3.7 µM) was -21% (inactive) and the growth inhibition [1] was 2% (inactive). The growth inhibition (at 11.0 µM) was -1% (inactive), the growth inhibition (at 33.0 µM) was 5% (inactive) and the growth inhibition [2] was 14% (inactive). The growth inhibition (at 50.0 µM) was 3.55% (inactive) and the growth inhibition (at 100.0 µM) was 7% (inactive).

In the case of `Nc1ccc(Cl)cc1C(=O)c1ccccc1`, the growth inhibition (at 1.2 µM) was -35% (inactive), the growth inhibition (at 3.7 µM) was -40% (inactive) and the growth inhibition [1] was -6% (inactive). For the same compound, the growth inhibition (at 11.0 µM) was -52% (inactive), the growth inhibition (at 33.0 µM) was -23% (inactive) and the growth inhibition [2] was 96% (active). For the same compound, the growth inhibition (at 50.0 µM) was 88.1% (active) and the growth inhibition (at 100.0 µM) was 96% (active).

With `CC[C@@]1(O)C(=O)OCc2c1cc1n(c2=O)Cc2cc3c(NC(=O)CN)cccc3nc2-1` the growth inhibition (at 1.2 µM) was -12% (inactive), the growth inhibition (at 3.7 µM) was -6% (inactive) and the growth inhibition [1] was -19% (inactive). For the same compound, the growth inhibition (at 11.0 µM) was 8% (inactive), the growth inhibition (at 33.0 µM) was 7% (inactive) and the growth inhibition [2] was -3% (inactive). For the same compound, the growth inhibition (at 50.0 µM) was 8.3% (inactive) and the growth inhibition (at 100.0 µM) was -6% (inactive).

In the case of `ClC(C[n+]1ccccc1)c1ccccc1` (stereo unspecified), the growth inhibition [1] was 1% (inactive), the growth inhibition [2] was 6% (inactive) and the growth inhibition (at 50.0 µM) was 26.4% (inactive) and 11.1% (inactive).

For `N#CC(C#N)=Cc1cccc([N+](=O)[O-])c1`, the growth inhibition [1] was 9% (inactive), the growth inhibition [2] was 76% (active) and the growth inhibition (at 50.0 µM) was -8.45% (inactive) and 99.5% (active).

In the case of `CCC[CH2][Sn]1([CH2]CCC)[O]CC[S]1`, the growth inhibition [1] was 87% (active), the growth inhibition [2] was 99% (active) and the growth inhibition (at 50.0 µM) was 96.1% (active).

From PubChem BioAssay (NCI)
